# Measured values published in publication PMC4336329 (PLoS ONE, 2015).
# Out of some 310,000 compounds screened, about 14,000 (4.5%) showed an effect of 50% or more. Effects have a minus sign here. The entries come from a sample that favours strong results as a whole.
# Target: human ether-à-go-go-related gene (hERG) potassium channel (human, UniProt Q12809)
# Assay: primary screen, population patch clamp on CHO cells stably expressing hERG; higher = less effect of the substance
# 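Further: peak tail current of the secondary pulse compared with the same well before compound.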
# Chain of human ether-à-go-go-related gene (hERG) potassium channel (Q12809 whole entry, looked up): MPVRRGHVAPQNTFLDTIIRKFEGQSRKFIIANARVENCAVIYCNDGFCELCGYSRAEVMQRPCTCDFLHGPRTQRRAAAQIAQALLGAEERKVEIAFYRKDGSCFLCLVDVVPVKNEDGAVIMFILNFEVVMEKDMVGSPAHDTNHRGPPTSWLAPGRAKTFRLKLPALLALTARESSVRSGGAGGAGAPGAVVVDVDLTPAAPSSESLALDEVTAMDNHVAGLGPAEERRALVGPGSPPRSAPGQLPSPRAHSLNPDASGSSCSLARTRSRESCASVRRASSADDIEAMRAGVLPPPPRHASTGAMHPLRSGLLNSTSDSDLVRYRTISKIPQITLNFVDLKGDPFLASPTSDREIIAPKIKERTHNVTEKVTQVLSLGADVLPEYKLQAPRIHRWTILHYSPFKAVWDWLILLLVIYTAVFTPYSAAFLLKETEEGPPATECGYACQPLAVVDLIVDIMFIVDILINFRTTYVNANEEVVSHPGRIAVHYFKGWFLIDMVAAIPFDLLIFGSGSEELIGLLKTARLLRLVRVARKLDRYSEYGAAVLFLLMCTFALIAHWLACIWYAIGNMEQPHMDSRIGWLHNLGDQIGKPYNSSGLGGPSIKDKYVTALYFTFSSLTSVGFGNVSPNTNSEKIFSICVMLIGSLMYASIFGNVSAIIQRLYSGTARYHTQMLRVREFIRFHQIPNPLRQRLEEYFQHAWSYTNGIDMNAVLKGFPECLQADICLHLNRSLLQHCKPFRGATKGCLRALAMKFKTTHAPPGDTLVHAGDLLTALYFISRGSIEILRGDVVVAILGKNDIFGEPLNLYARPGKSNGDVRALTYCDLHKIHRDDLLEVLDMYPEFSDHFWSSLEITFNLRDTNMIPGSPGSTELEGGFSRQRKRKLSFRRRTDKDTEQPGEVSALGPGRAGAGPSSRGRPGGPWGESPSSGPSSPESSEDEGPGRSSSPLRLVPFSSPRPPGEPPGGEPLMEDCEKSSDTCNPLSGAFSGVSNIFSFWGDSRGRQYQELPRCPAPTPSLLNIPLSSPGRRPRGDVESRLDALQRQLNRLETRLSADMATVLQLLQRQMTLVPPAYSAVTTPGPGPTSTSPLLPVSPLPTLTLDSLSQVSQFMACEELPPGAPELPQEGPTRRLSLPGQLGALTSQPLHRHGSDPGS
row,Structure (SMILES),"hERG current change (%, negative = inhibition) at 10uM"
1,COc1cc(CNC2CCCCCCC2)c(Br)cc1OCCO.Cl,7%
2,C=CCn1c(=N)c(C(=O)NCCCOC)cc2c(=O)n3cc(C)ccc3nc21,-57.3%
3,O=C(OCc1cn(-c2ccc(Cl)c(Cl)c2)nn1)c1ccccc1Cl,-5.05%
4,Cc1ccc(NC(=O)C2CC(=O)Nc3nncn32)cc1 (centres unmarked),14.4%
5,COc1ccc(OCCSc2nnc(CCNC(=O)c3ccc(OC)cc3)n2C)cc1,-6.83%
6,CCOC(=O)C(C(=O)Nc1cccc(C)c1)C1CCCCC1 (centres unmarked),-6.99%
7,CC(=O)N1CCc2cc(S(=O)(=O)NCCC(=O)Nc3cccc(C)c3C)ccc21,0.058%
8,c1ccc2c(c1)Cc1ccccc1O2,14.7%
9,Brc1ccccc1C1=Nn2c(nnc2-c2ccccc2)SC1,14.5%
10,O=C1COc2ccc(C(=O)c3ccccc3C(=O)NCc3ccccc3)cc2N1,-5.41%
11,O=C(CCCOc1ccccc1)N1CCc2ccccc2C1,0.877%
12,COC(C[C@H]1O[C@H]1C(=O)[C@H](C)OCc1ccccc1)OC,14.5%
13,Cc1cccc(NC(=O)N2CCCCCC2)c1,-8.87%
14,O=C(Nc1c(C(=O)N2CCOCC2)cnn1-c1ccccc1)c1ccc([N+](=O)[O-])cc1,-16%
15,COc1cc(C(=O)NC(C)c2ccc3ccccc3c2)cc(Cl)c1O (centres unmarked),4.57%
16,O=C(CCS(=O)(=O)c1ccc(Br)cc1)N1CCN(c2ccc(Cl)cc2)CC1,-9.11%
17,CC(=O)Oc1cccc(N2C(=O)C3C4C=CC(CC4)C3C2=O)c1 (centres unmarked),16.1%
18,COc1ccc(CN2CCC(n3nccc3NC(=O)C3CCCC3)CC2)cc1,-68.9%
19,CSc1nc(Cc2ccc(Cl)cc2)nc2ccccc12,-16.7%
20,Nc1nc(Cn2nnc(-c3ccccc3Cl)n2)nc(N2CCOCC2)n1,-54.4%
21,O=C(C1CC(=O)N(c2ccc3c(c2)OCCO3)C1)N1CCN(Cc2ccccc2)CC1 (centres unmarked),0.404%

row,Structure (SMILES),"hERG current change (%, negative = inhibition) at 10uM"
1,Cc1ccc(C(=O)N/C(=C\c2cccs2)C(=O)N2CCOCC2)cc1C,-19%
2,COc1ccccc1N1CCN(C(=O)CCCn2nc(C)c([N+](=O)[O-])c2C)CC1,-19.1%
3,CCOC(=O)N1CCN(Cc2cn3ccccc3n2)CC1.O=C(O)C(=O)O,21.9%
4,O=C(CSc1nnc2scc(-c3ccccc3)n12)NCc1ccc2c(c1)OCO2,-21.1%
5,O=C(c1ccco1)N1CCN(c2ccc([N+](=O)[O-])cc2F)CC1,-64.9%
6,COc1ccc(-c2cc3c(=O)n(CC(=O)Nc4cccc(Cl)c4)nc(C)n3n2)cc1,14.8%
7,CC(CN1CCOCC1)C(=O)c1ccccc1.Cl (centres unmarked),8.47%
8,Clc1ccc(Cl)c(OCCCCN2CCCCC2)c1,-59.2%
9,CCNC(=O)/C(C#N)=C/c1c(N2CCOCC2)nc2ccccn2c1=O,-4.68%
10,O=C1CC(C(=O)N2CCN(c3ccc(F)cc3)CC2)CN1CCc1ccccc1 (centres unmarked),-50.5%
11,CCOC(=O)c1ccccc1NC(=S)N1CCN(C2CCCCC2)CC1,-62.3%
12,CNS(=O)(=O)c1cccc(C(=O)NCC(c2cccs2)N(C)C)c1 (centres unmarked),-5.25%
13,CC(C)CNC(=O)c1cccc(NC(=O)COc2ccc([N+](=O)[O-])cc2)c1,-57.4%
14,CCN(CC(=O)Nc1ccc2c(c1)OCCO2)Cc1cc(=O)n2ccsc2n1,3.88%
15,COc1ccc(C2C(CN3CCOCC3)C(=O)N2c2ccccc2)cc1 (centres unmarked),9.52%
16,CC(C)(C)NC(=O)COC(=O)c1cc(S(=O)(=O)N2CCCCC2)ccc1N1CCOCC1,-6.23%
17,Cc1ccc(C)c(CSc2ncccc2C(=O)O)c1,6.29%
18,Cc1ccc(S(=O)(=O)N2CCN(CCNC(=O)C(=O)Nc3ccc(F)cc3)CC2)cc1,2.09%
19,COc1ccc(CNCc2c(O)c(Cl)cc3c(C)c(C)c(=O)oc23)c(OC)c1.Cl,-3.6%
20,CC(=O)Nc1ccc(SCCC2CCCCN2C)cc1 (centres unmarked),7.77%
